Measurements: PubChem BioAssay (NCI)
The panel holds about 79,000 compounds, 15% with a hit somewhere; the sample as a whole holds those more often. Calls of active or inactive are those of the source. No stated cut-off is given here; in the data, active means growth inhibition above about 70%; inactive means the rest.

Columns and labels:
[1] = NCI Yeast Anticancer Drug Screen. Data for the wt1 strain (AID 149);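 further: 0% = growth of vehicle-treated wt1 cultures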; details: S. cerevisiae wt1 strain (SPY 50644) growth inhibition, hits give high values
Method in brief: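 Compounds are added to wt1 yeast cultures. Growth is then measured. Inhibition is expressed relative to vehicle-treated controls.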

[2] = NCI Yeast Anticancer Drug Screen. Data for the rad50EPP+ strain (AID 151);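 further: 0% = growth of vehicle-treated control cultures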; details: S. cerevisiae rad50 mutant strain, hits give high values
Method in brief: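 One strain with a rad50 alteration (rad50EPP+) was compound-treated, its growth then compared to that of vehicle controls.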

[3] = NCI Yeast Anticancer Drug Screen. Data for the mgt1 strain (AID 153); details: S. cerevisiae mgt1 mutant growth inhibition, hits give high values
Method in brief: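 After exposure of the mgt1 yeast mutant to compound, growth was measured and reported as inhibition compared with vehicle controls.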

[4] = NCI Yeast Anticancer Drug Screen. Data for the rad50 strain (AID 155);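 further: 0% = growth of vehicle-only cultures of the same strain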; details: S. cerevisiae rad50 strain growth inhibition, hits give high values
Method in brief: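 Inhibition values express reduced yeast growth in compound-treated cultures relative to vehicle-treated controls.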

[5] = NCI Yeast Anticancer Drug Screen. Data for the mec2-1 strain (AID 157); details: S. cerevisiae mec2-1 strain, hits give high values
Method in brief: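 Test agents were screened against the mec2-1 yeast strain, with defined DNA repair or cell cycle alteration. Growth was scored as inhibition against vehicle-only controls.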

[6] = NCI Yeast Anticancer Drug Screen. Data for the rad14 strain (AID 159);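 further: 0% = growth of vehicle-treated control cultures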; details: S. cerevisiae rad14 strain growth inhibition, hits give high values
Method in brief: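 A mutant yeast strain defective in DNA damage repair is treated with compound; inhibition of its growth is scored against untreated, vehicle-exposed cultures.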

[7] = NCI Yeast Anticancer Drug Screen. Data for the sgs1 mgt1 strain (AID 161);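 further: 0% = growth of cultures given vehicle only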; details: S. cerevisiae sgs1 mgt1 strain, hits give high values
Method in brief: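 Genetically altered yeast, compound exposure, growth inhibition relative to vehicle.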

[8] = NCI Yeast Anticancer Drug Screen. Data for the CLN2oe strain (AID 163);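 further: 0% = growth of vehicle-only control cultures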; details: S. cerevisiae CLN2oe strain, hits give high values
Method in brief: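 Here, growth inhibition in a cell-cycle-altered yeast strain after compound exposure was quantified against vehicle control growth.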

[9] = NCI Yeast Anticancer Drug Screen. Data for the cln2 rad14 strain (AID 165);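 further: 0% = growth equal to vehicle treated cultures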; details: S. cerevisiae cln2 rad14 strain, hits give high values
Method in brief: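 Growth of compound-exposed yeast (cln2 rad14 genotype) measured and expressed as inhibition relative to vehicle.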

[10] = NCI Yeast Anticancer Drug Screen. Data for the bub3 strain (AID 167); details: S. cerevisiae bub3 mutant strain, hits give high values
Method in brief: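 Steps: expose the mutant yeast strain to compound; grow alongside vehicle-treated cultures; measure growth; express inhibition against the vehicle cultures.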

[11] = NCI Yeast Anticancer Drug Screen. Data for the wt2 strain (AID 169);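 further: 0% = growth of vehicle-treated yeast cultures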; details: S. cerevisiae wt2 strain growth inhibition, hits give high values
Method in brief: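 Genetically defined yeast strains from a DNA-repair/cell-cycle panel were used. Compound-exposed yeast growth was measured, and the inhibition was calculated relative to vehicle treatment.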

[12] = NCI Yeast Anticancer Drug Screen. Data for the mlh1 strain (AID 171);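 further: 0% = growth of vehicle-treated control cultures of the same strain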; details: S. cerevisiae mlh1 strain growth inhibition, hits give high values
Method in brief: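 Here the genetically defined yeast mutant is grown with each compound, and the extent to which its growth falls below that of vehicle-exposed cells is reported.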

[13] = NCI Yeast Anticancer Drug Screen. Data for the mlh1 rad18 strain (AID 175); details: S. cerevisiae mlh1 rad18 strain growth inhibition, hits give high values
Method in brief: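 In this whole-cell yeast screen, a strain with altered DNA damage repair is challenged with compound, and its growth is measured against matched vehicle-treated controls.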

[14] = NCI Yeast Anticancer Drug Screen. Data for the rad18 strain (AID 177); details: S. cerevisiae rad18 mutant growth inhibition, hits give high values
Method in brief: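 Screen uses a yeast strain with a defined lesion in DNA damage repair; compound effect is read as loss of growth compared to untreated vehicle cultures.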

[15] = NCI Yeast Anticancer Drug Screen. Data for the sgs1 strain (AID 173);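 further: 0% = growth of vehicle-only control cultures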; details: S. cerevisiae sgs1 mutant, hits give high values
Method in brief: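 Relative growth inhibition, referenced to vehicle, was determined in a yeast strain with a defined alteration affecting DNA damage repair or cell cycle control after compound exposure.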

[16] = at 5.0 µM (retest, dose inferred, filed as 0.5)
[17] = at 50.0 µM (retest, dose inferred, filed as 5.0)

Measured: growth inhibition

S=C(NCc1ccccn1)N/N=C/c1ccccn1
inactive: [2]; at 1.2 µM 34% | [2]; at 3.7 µM 63% | [4]; [16] 40% | [5]; [16] 33% | [7]; [16] 69% | [9]; [16] -1% | [10]; [16] -10% | [13]; [16] 5%
active: [1]; at 1.2 µM 98% | [1]; at 3.7 µM 98% | [1]; at 11.0 µM 99% | [1]; at 33.0 µM 99% | [1]; at 100.0 µM 99% | [2]; at 11.0 µM 87% | [2]; at 33.0 µM 93% | [2]; at 100.0 µM 96% | [3]; at 1.2 µM 97% | [3]; at 3.7 µM 98% | [3]; at 11.0 µM 99% | [3]; at 33.0 µM 99% | [3]; at 100.0 µM 99% | [4]; at 1.2 µM 97% | [4]; at 3.7 µM 98% | [4]; at 11.0 µM 98% | [4]; at 33.0 µM 98% | [4]; [17] 99% | [4]; at 50.0 µM 75.5% | [4]; at 100.0 µM 98% | [5]; at 1.2 µM 97% | [5]; at 3.7 µM 98% | [5]; at 11.0 µM 99% | [5]; at 33.0 µM 99% | [5]; [17] 99% | [5]; at 50.0 µM 84.2% | [5]; at 100.0 µM 99% | [6]; at 1.2 µM 98% | [6]; at 3.7 µM 99% | [6]; at 11.0 µM 99% | [6]; at 33.0 µM 99% | [6]; at 100.0 µM 99% | [7]; [17] 99% | [7]; at 50.0 µM 90.1% | [8]; at 1.2 µM 97% | [8]; at 3.7 µM 99% | [8]; at 11.0 µM 99% | [8]; at 33.0 µM 99% | [8]; at 100.0 µM 99% | [9]; [17] 99% | [9]; at 50.0 µM 89.7% | [10]; at 1.2 µM 94% | [10]; at 3.7 µM 98% | [10]; at 11.0 µM 99% | [10]; at 33.0 µM 99% | [10]; [17] 99% | [10]; at 50.0 µM 90.1% | [10]; at 100.0 µM 98% | [11]; at 1.2 µM 97% | [11]; at 3.7 µM 98% | [11]; at 11.0 µM 98% | [11]; at 33.0 µM 99% | [11]; at 100.0 µM 99% | [12]; at 1.2 µM 96% | [12]; at 3.7 µM 98% | [12]; at 11.0 µM 98% | [12]; at 33.0 µM 97% | [12]; at 100.0 µM 98% | [13]; [17] 99% | [13]; at 50.0 µM 90.7% | [14]; at 1.2 µM 98% | [14]; at 3.7 µM 98% | [14]; at 11.0 µM 98% | [14]; at 33.0 µM 98% | [14]; at 100.0 µM 99%

NC(N)=NC(N)=Nc1ccccc1 (tested in a mixture with another compound)
inactive: [1]; at 1.2 µM -1% | [1]; at 3.7 µM -1% | [1]; at 11.0 µM 0% | [1]; at 33.0 µM 11% | [1]; at 100.0 µM 32% | [2]; at 1.2 µM -1% | [2]; at 3.7 µM -2% | [2]; at 11.0 µM -16% | [2]; at 33.0 µM -9% | [2]; at 100.0 µM 18% | [3]; at 1.2 µM -1% | [3]; at 3.7 µM -2% | [3]; at 11.0 µM 0% | [3]; at 33.0 µM 6% | [3]; at 100.0 µM 41% | [4]; at 1.2 µM 2% | [4]; at 3.7 µM -3% | [4]; [16] -2% | [4]; at 11.0 µM 1% | [4]; at 33.0 µM 1% | [4]; [17] 7% | [4]; at 50.0 µM 56.6% | [4]; at 100.0 µM 55% | [5]; at 1.2 µM 3% | [5]; at 3.7 µM 3% | [5]; [16] 4% | [5]; at 11.0 µM 4% | [5]; at 33.0 µM 12% | [5]; [17] 16% | [5]; at 50.0 µM 35.7% | [5]; at 100.0 µM 48% | [6]; at 1.2 µM -1% | [6]; at 3.7 µM -15% | [6]; at 11.0 µM -11% | [6]; at 33.0 µM -19% | [6]; at 100.0 µM 60% | [7]; [16] 3% | [7]; [17] -6% | [7]; at 50.0 µM 66.8% | [8]; at 1.2 µM -2% | [8]; at 3.7 µM -6% | [8]; at 11.0 µM -13% | [8]; at 33.0 µM -1% | [8]; at 100.0 µM 37% | [9]; [16] 33% | [9]; [17] -77% | [9]; at 50.0 µM 23.6% | [10]; at 1.2 µM -7% | [10]; at 3.7 µM 2% | [10]; [16] 20% | [10]; at 11.0 µM 10% | [10]; at 33.0 µM 9% | [10]; [17] 6% | [10]; at 50.0 µM 49.8% | [10]; at 100.0 µM 29% | [12]; at 1.2 µM 5% | [12]; at 3.7 µM 4% | [12]; at 11.0 µM 5% | [12]; at 33.0 µM -13% | [12]; at 100.0 µM 41% | [15]; at 1.2 µM 2% | [15]; at 3.7 µM 7% | [15]; at 11.0 µM 20% | [15]; at 33.0 µM 49% | [13]; [16] -4% | [13]; [17] -9% | [13]; at 50.0 µM 47% | [14]; at 1.2 µM 3% | [14]; at 3.7 µM -3% | [14]; at 11.0 µM 3% | [14]; at 33.0 µM 6% | [14]; at 100.0 µM 61%
active: [15]; at 100.0 µM 90%

CC(=O)/C(=C\c1ccc(Cl)c(Cl)c1)C(=O)C(C)CN(C)C (stereo unspecified)
active: [1]; at 100.0 µM 90% | [2]; at 100.0 µM 90% | [3]; at 100.0 µM 93% | [4]; at 100.0 µM 91% | [5]; [17] 76% | [5]; at 50.0 µM 87.5%
inactive: [1]; at 1.2 µM -12% | [1]; at 3.7 µM -13% | [1]; at 11.0 µM -12% | [1]; at 33.0 µM 10% | [2]; at 1.2 µM 7% | [2]; at 3.7 µM 7% | [2]; at 11.0 µM 3% | [2]; at 33.0 µM 37% | [3]; at 1.2 µM 6% | [3]; at 3.7 µM -2% | [3]; at 11.0 µM 10% | [3]; at 33.0 µM 46% | [4]; at 1.2 µM 26% | [4]; at 3.7 µM 22% | [4]; [16] 14% | [4]; at 11.0 µM 18% | [4]; at 33.0 µM 62% | [4]; [17] 36% | [4]; at 50.0 µM 64.4% | [5]; at 1.2 µM 19% | [5]; at 3.7 µM 29% | [5]; [16] 9% | [5]; at 11.0 µM 38% | [5]; at 33.0 µM 51%
